The nature of assay [1]: qHTS assay to identify aromatase inhibitors - cell viability counter screen (AID 743084).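 Also: cells stimulated with testosterone during compound exposure; nearly all actives have a fitted effect of over 55% in size.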 Also: potency is read from the fitted curve at half-maximal effect.
Assay [2] concerns the target Aryl hydrocarbon receptor (Homo sapiens) (UniProt P35869). The assay can be described thus: qHTS assay to identify small molecule that activate the aryl hydrocarbon receptor (AhR) signaling pathway (AID 743085).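 Also: HG2L7.5c1 human HepG2 liver cells with stably integrated DRE-driven firefly reporter; series mostly up to about 70 µM; nearly all actives have a fitted effect of over 15% in size.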 In short, it runs like this:
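Reporter assay in engineered HepG2 line HG2L7.5c1, whose plasmid carries twenty dioxin responsive elements upstream of firefly luciferase. Treatment lasted 24 h at 37C; ONE-Glo luminescence gauged induction.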

Assay [3] is described as follows: qHTS assay to identify small molecule that activate the aryl hydrocarbon receptor (AhR) signaling pathway - cell viability counter screen (AID 743086). Also: nearly all actives have a fitted effect of over 45% in size. Also: potency is read from the fitted curve at half-maximal effect. In short, it runs like this:
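HepG2-AhR-luc (HG2L7.5c1) cells, 4000/well, were preincubated 5 h at 37C, exposed to compound in qHTS format for 24 hr at 37C, then given CellTiter-Fluor for 30 min; viability was read as fluorescence in the reporter wells.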

Assay [4] can be described thus: qHTS assay to identify small molecule antagonists of the peroxisome proliferator-activated receptor gamma (PPARg) signaling pathway - cell viability counter screen (AID 743194). Also: nearly all actives have a fitted effect of over 55% in size. In short, it runs like this: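 PPARg-UAS-bla HEK293H cells were plated, rested 5 h at 37 C, then treated with compounds plus rosiglitazone (50 nM final) for 17 h at 37 C; viability was then read by CellTiter-Glo luminescence after 30 min at room temperature.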

Assay [5] in a line: qHTS assay for small molecule agonists of the antioxidant response element (ARE) signaling pathway (AID 743202; active = well fitted activation curve with a large enough effect in the signal ratio in the repeat runs, not every such curve was filed as active; the % refers to the signal ratio; also: potency is read from the fitted curve at half-maximal effect). In short, it runs like this:
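Compounds delivered in DMSO to ARE-bla HepG2 cells (2,000 cells/well, pre-incubated 5 h) and left 16 h at 37 C. LiveBLAzer B/G FRET substrate then added for 2 h at RT before fluorescence reading.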

A short description of assay [6]: qHTS assay for small molecule agonists of the antioxidant response element (ARE) signaling pathway - cell viability counter screen (AID 743203; calls by dose curve; also: nearly all actives have a fitted effect of over 55% in size; also: potency is read from the fitted curve at half-maximal effect). In short, it runs like this: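 Compounds in DMSO were pinned onto ARE-bla HepG2 cells plated 5 hrs earlier at 2,000 cells/well. Sixteen hours later at 37C/5% CO2, CellTiter-Glo was added and luminescence measured after 30 min at room temperature.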

Assay [7] in a line: qHTS assay for small molecule activators of the heat shock response signaling pathway - cell viability counter screen (AID 743209). Also: nearly all actives have a fitted effect of over 50% in size. In short, it runs like this:
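Counter screen for cytotoxicity in HeLa HSE-bla reporter cells. Treatment was 5 h at 37 C; viability was detected by luminescent ATP assay (CellTiter-Glo) in the same wells as the beta-lactamase read.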

Assay [8] in a line: qHTS assay to identify small molecule agonists of the peroxisome proliferator-activated receptor delta (PPARd) signaling pathway - cell viability counter screen (AID 743211). Also: nearly all actives have a fitted effect of over 55% in size. Also: potency is read from the fitted curve at half-maximal effect. In short, it runs like this:
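Multiplexed format: after the 2 h room-temperature LiveBLAzer B/G FRET step, CellTiter-Glo was added to the same wells. Luminescence after 30 min gave cell viability; compound exposure was 17 h at 37C.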

The nature of assay [9]: qHTS assay to identify small molecule agonists of the farnesoid-X-receptor (FXR) signaling pathway - cell viability counter screen (AID 743218). Also: nearly all actives have a fitted effect of over 45% in size. Also: potency is read from the fitted curve at half-maximal effect. In short, it runs like this: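 After 16 h at 37 C with test compounds, FXR-bla HEK 293T cells were given LiveBLAzer B/G substrate for 2 h at RT and then CellTiter-Glo; luminescence was taken after 30 min.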
The nature of assay [10]: qHTS assay to identify small molecule antagonists of the farnesoid-X-receptor (FXR) signaling pathway - cell viability counter screen (AID 743221; active = well fitted cell-killing curve with a large enough effect in the repeat runs, not every such curve was filed as active; also: nearly all actives have a fitted effect of over 50% in size). In short, it runs like this: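 CellTiter-Glo, 30 min RT, luminescence; same wells as the LiveBLAzer FRET read. Cells: FXR-UAS-bla HEK 293T. Treatment: compound with chenodeoxycholic acid 50 uM final, 16 h at 37 C.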
The target in assay [11] is Peroxisome proliferator-activated receptor gamma (Homo sapiens) (UniProt P37231). The assay can be described thus: qHTS assay to identify small molecule agonists of the peroxisome proliferator-activated receptor gamma (PPARg) signaling pathway (AID 743094; active = well fitted activation curve with a large enough effect in the signal ratio in the repeat runs, not every such curve was filed as active; the % refers to the signal ratio; also: potency is read from the fitted curve at half-maximal effect). In short, it runs like this:
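Following 5 h plating at 37C, PPARg-bla HEK293H cells receive compound or DMSO for 17 h; fluorescence intensity is recorded after LiveBLAzer B/G loading for 1 h at room temperature.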

Assay [12] deals with Vitamin D3 receptor (Homo sapiens) (UniProt P11473). The assay can be described thus: qHTS assay to identify small molecule agonists of the vitamin D receptor (VDR) signaling pathway (AID 743222; calls by dose curve). In short, it runs like this:
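VDR-bla cells were seeded, left 4 h, treated with compounds in DMSO for 16 h, incubated 2 h at RT with B/G FRET substrate, and read for fluorescence.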

The target is the same in assay [13]. The assay can be described thus: qHTS assay to identify small molecule antagonists of the vitamin D receptor (VDR) signaling pathway (AID 743223; active = well fitted inhibition curve with a large enough effect in the signal ratio in the repeat runs, not every such curve was filed as active; the % refers to the signal ratio). In short, it runs like this: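 After VDR-bla cells are plated and left 4 h at 37C, DMSO-dissolved compounds and 3 nM (final) calcitriol agonist are added. Incubation continues 16 h at 37C; FRET beta-lactamase substrate then develops 2 h at room temperature.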

A short description of assay [14]: qHTS assay to identify small molecule antagonists of the peroxisome proliferator-activated receptor delta (PPARd) signaling pathway - cell viability counter screen (AID 743213). Also: nearly all actives have a fitted effect of over 50% in size. Also: potency is read from the fitted curve at half-maximal effect. In short, it runs like this: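 PPARd-bla HEK293H cells (3000/well) got compound plus 300 nM L165041 agonist for 17 h at 37 C. Viability in the same wells came from CellTiter-Glo luminescence after 30 min at room temperature.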

The nature of assay [15]: qHTS assay for small molecule activators of the heat shock response signaling pathway (AID 743210; active = well fitted activation curve with a large enough effect in the signal ratio in the repeat runs, with a control signal flat, not every such curve was filed as active; the % refers to the signal ratio;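 also: HeLa cells with beta-lactamase reporter driven by heat shock elements; series mostly up to about 63 µM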). In short, it runs like this:
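Reporter gene assay: HeLa cells stably bearing an HSE-bla construct, compound treatment 5 h at 37 C, LiveBLAzer substrate 2.5 h at RT, fluorescence intensity.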

Assay [16] concerns the target Peroxisome proliferator-activated receptor delta (Homo sapiens) (UniProt Q03181). The assay can be described thus: qHTS assay to identify small molecule antagonists of the peroxisome proliferator-activated receptor delta (PPARd) signaling pathway (AID 743215; active = well fitted inhibition curve with a large enough effect in the signal ratio in the repeat runs, not every such curve was filed as active; the % refers to the signal ratio;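 also: cells stimulated with agonist L165041 at 300 nM final during compound exposure; series mostly up to about 62 µM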). In short, it runs like this: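 With L165041 present at 300 nM final, compounds were incubated 17 h at 37 C on PPARd UAS-bla HEK293H cells. A FRET-based beta-lactamase substrate was then applied for 2 h at room temperature and fluorescence intensity recorded.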

For assay [17], the target named is Bile acid receptor (Homo sapiens) (UniProt Q96RI1). The assay can be described thus: qHTS assay to identify small molecule agonists of the farnesoid-X-receptor (FXR) signaling pathway (AID 743220; active = well fitted activation curve with a large enough effect in the signal ratio in the repeat runs, not every such curve was filed as active; the % refers to the signal ratio). In short, it runs like this: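 Beta-lactamase reporter under UAS control in GeneBLAzer FXR HEK 293T cells (5000/well) measured with LiveBLAzer FRET substrate after 2 h at room temperature. Compound exposure lasted 16 h at 37C.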

For assay [18] the target is unchanged. The assay can be described thus: qHTS assay to identify small molecule antagonists of the farnesoid-X-receptor (FXR) signaling pathway (AID 743217; active = well fitted inhibition curve with a large enough effect in the signal ratio in the repeat runs, not every such curve was filed as active; the % refers to the signal ratio). In short, it runs like this:
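In this cell-based antagonist screen, inhibition of CDCA-driven (50 uM final) UAS-beta-lactamase expression in HEK 293T cells was measured by FRET fluorescence following 16 h compound exposure at 37 °C.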

The structures appear in SMILES notation. Inconclusive results are not listed. The source made the active and inactive calls. Unless noted, calls follow the shape of the dose curve; as a rule, active = well fitted curve in the direction sought with a large enough effect in the repeat runs; inconclusive = weak or mixed curves; inactive = no such curve, though single readings can be large; an effect the other way counts as inactive or inconclusive.

Chain of Aryl hydrocarbon receptor (Homo sapiens) (P35869 whole entry, looked up): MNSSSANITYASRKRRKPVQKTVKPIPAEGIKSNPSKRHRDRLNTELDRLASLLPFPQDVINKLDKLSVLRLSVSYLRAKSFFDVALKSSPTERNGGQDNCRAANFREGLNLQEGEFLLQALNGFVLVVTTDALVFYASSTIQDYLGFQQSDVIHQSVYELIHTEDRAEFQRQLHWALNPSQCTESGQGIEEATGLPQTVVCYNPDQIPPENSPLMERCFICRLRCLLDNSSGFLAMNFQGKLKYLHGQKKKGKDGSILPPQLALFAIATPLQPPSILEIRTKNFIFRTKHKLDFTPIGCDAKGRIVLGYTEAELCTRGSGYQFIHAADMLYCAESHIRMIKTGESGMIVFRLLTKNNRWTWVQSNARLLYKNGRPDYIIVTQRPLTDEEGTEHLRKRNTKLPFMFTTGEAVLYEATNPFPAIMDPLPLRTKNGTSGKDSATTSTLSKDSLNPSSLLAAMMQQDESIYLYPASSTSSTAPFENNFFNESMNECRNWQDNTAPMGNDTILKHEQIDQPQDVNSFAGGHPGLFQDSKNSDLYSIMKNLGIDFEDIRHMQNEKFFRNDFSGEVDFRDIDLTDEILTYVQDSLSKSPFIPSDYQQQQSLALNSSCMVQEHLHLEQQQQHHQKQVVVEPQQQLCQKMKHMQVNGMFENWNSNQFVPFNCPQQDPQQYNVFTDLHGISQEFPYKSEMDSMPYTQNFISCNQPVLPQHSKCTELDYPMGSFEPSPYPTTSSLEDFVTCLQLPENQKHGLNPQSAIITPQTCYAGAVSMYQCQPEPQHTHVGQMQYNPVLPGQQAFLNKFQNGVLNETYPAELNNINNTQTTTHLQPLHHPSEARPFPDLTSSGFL
Chain of Vitamin D3 receptor (Homo sapiens) (P11473 whole entry, looked up): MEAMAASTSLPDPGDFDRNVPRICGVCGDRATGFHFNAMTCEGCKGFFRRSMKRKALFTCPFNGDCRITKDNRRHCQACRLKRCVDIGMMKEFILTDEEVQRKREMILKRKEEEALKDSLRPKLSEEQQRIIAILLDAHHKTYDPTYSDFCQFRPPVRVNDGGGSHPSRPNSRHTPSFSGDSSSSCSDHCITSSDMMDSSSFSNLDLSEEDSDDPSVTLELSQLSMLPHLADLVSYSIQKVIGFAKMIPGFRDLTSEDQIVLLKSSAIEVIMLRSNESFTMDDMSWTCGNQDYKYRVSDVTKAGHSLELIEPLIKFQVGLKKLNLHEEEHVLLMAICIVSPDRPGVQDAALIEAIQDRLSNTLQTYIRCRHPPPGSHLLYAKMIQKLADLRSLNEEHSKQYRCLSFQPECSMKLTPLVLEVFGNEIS
Chain of Peroxisome proliferator-activated receptor gamma (Homo sapiens) (P37231 whole entry, looked up): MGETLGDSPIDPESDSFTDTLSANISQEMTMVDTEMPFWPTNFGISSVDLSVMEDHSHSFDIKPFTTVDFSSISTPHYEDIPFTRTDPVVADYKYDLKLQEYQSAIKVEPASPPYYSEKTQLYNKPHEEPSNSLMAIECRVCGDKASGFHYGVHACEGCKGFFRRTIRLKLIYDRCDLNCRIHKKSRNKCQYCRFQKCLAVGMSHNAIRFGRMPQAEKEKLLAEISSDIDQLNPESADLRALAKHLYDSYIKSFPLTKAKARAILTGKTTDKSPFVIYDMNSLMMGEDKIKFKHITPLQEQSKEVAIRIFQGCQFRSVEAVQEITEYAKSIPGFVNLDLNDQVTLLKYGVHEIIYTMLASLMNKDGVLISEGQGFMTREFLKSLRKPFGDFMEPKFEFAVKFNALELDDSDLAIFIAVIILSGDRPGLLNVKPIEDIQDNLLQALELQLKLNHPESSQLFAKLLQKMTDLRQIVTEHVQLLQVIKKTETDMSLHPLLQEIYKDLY
Chain of Bile acid receptor (Homo sapiens) (Q96RI1 whole entry, looked up): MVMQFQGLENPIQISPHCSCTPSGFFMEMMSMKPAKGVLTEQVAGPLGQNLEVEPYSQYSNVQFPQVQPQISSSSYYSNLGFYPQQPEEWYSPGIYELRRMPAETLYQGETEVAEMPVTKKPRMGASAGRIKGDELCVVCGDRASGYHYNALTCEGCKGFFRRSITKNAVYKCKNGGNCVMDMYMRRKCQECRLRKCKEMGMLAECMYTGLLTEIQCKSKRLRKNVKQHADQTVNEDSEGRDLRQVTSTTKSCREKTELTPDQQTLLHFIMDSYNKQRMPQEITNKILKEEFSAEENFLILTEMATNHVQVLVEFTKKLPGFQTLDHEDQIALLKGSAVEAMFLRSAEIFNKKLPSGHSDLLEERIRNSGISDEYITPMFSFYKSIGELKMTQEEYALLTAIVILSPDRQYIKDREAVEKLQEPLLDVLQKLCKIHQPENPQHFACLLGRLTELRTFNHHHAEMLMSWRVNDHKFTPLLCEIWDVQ
Chain of Peroxisome proliferator-activated receptor delta (Homo sapiens) (Q03181 whole entry, looked up): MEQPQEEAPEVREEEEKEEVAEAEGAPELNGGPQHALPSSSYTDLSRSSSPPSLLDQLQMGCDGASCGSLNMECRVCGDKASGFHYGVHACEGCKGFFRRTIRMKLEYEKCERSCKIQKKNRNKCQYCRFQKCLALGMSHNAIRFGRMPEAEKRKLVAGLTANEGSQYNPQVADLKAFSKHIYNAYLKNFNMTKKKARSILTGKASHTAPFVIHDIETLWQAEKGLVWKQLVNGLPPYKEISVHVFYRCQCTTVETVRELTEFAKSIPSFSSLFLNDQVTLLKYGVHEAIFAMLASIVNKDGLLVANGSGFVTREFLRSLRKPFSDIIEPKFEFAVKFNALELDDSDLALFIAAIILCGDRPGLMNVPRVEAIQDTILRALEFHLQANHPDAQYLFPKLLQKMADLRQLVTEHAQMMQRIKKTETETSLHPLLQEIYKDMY

For `CC(=O)[O][Al]`, the Potency result in assay [1], in assay [2], in assay [3], in assay [4], in assay [5] and in assay [6] was “inactive” each time. Besides, the Potency result in assay [7], in assay [8], in assay [9] and in [10] was “inactive” each time.
As for `C[C@@H]1C[C@H]2O[C@@]3(O[C@@H]2C(C)(C)O)[C@H](O)[C@@]2(C)[C@@H]4CC[C@H]5C(C)(C)[C@@H](O[C@@H]6OC[C@@H](O)[C@H](O)[C@H]6O)CC[C@@]56C[C@@]46CC[C@]2(C)[C@@H]13`, the Potency result in assay [1], in assay [2], in assay [3], in [11], in assay [6] and in assay [7] was “inactive” in each case. Besides, the Potency entry in [8], in assay [9] and in [12] was “inactive” throughout. The compound was called inactive in assay [13].
Regarding `CCCCc1nc2cccnc2n1Cc1ccc(-c2ccccc2-c2nnn[nH]2)cc1`, the Potency in [1] was 54.5 µM (active); in [11], 5.49 µM (active). Besides, the Potency entry in assay [2], in assay [3], in assay [4], in assay [6], in [7] and in assay [8] was “inactive” throughout. In addition, the Potency result in assay [14], in [9] and in assay [12] was “inactive” each time.
As for `CC(C)C[C@H]1C(=O)N2CCC[C@H]2[C@]2(O)O[C@](NC(=O)[C@@H]3C=C4c5cccc6[nH]c(Br)c(c56)C[C@H]4N(C)C3)(C(C)C)C(=O)N12`, the Potency result in [1], in assay [2], in assay [4], in assay [6], in assay [7] and in assay [15] was “inactive” each time. The Potency result in assay [9], in [10] and in assay [12] was “inactive” each time. The Potency in [3] was 26.6 µM (active); in [5] it was 4.13 µM (active). Moreover, the call in assay [13] was inactive.
As for `Nc1c(CC(=O)O)cccc1C(=O)c1ccc(Br)cc1`, the Potency entry in assay [1], in [2], in assay [3], in [4], in assay [5] and in assay [7] was “inactive” each time. The Potency entry in assay [8], in [14], in assay [16], in assay [17] and in assay [10] was “inactive” each time.
For the compound `CNCCCN1c2ccccc2CCc2ccccc21`, the Potency result in assay [1], in assay [2], in [3], in assay [4], in assay [7] and in assay [15] was “inactive” each time. Also, the Potency result in assay [17] is “inactive”. For the same compound, the Potency is 29.8 µM (active) in [6], 9.44 µM (active) in assay [14] and 18.8 µM (active) in assay [9].
For `Clc1ccc(Cn2c(CN3CCCC3)nc3ccccc32)cc1`, the Potency entry in assay [1], in assay [2], in assay [3], in assay [11], in assay [4] and in assay [6] was “inactive” each time. In assay [7], the Potency result is “inactive”. The Potency in [8] was 29.8 µM (active). Moreover, the call in [13] was inactive.
With `COc1ccc(S(=O)(=O)N2C(=O)[C@@](c3ccccc3OC)(N3C[C@H](O)C[C@H]3C(=O)N(C)C)c3cc(Cl)ccc32)c(OC)c1`, the Potency in assay [1] and in [3] was 30.6 µM (active) throughout. For the same compound, the Potency entry in assay [2], in assay [11], in assay [7], in assay [15], in assay [16] and in [10] was “inactive” throughout. In assay [12], the Potency entry is “inactive”.
Take `COc1ccc(C)cc1[N+](=O)[O-]`: the Potency result in assay [1], in [2], in assay [3], in assay [11], in assay [4] and in assay [6] was “inactive” in each case. Moreover, the Potency entry in [7], in assay [14], in assay [17], in [10] and in [12] was “inactive” each time.
As for `CCOC(=O)COC(=O)c1cc(Oc2ccc(C(F)(F)F)cc2Cl)ccc1[N+](=O)[O-]`, the Potency entry in [1], in assay [2], in assay [3], in assay [11], in assay [6] and in assay [7] was “inactive” throughout. The Potency entry in assay [8], in assay [14], in assay [18], in [9], in assay [10] and in assay [12] was “inactive” each time. For the same compound, the compound was called inactive in assay [13].

The values above are taken from PubChem BioAssay (Tox21).
